From PubChem BioAssay AID2322 (Broad Institute, 2010)
Among all 27,000 compounds or so, about 120 (0.44%) were called active. The sample holds actives, similar compounds and a random draw of the others, so the mix is not that of the screen. Unmarked numbers belong to inactive results. Cut-off read from the data, not from the text of the source: active = inhibition above about 20%; inconclusive = no clear call, values can overlap the other calls; inactive = below that.

What follows are compounds tested against Serine/threonine-protein kinase 33 (Homo sapiens) (UniProt Q9BYT3) (assay: STK33 kinase inhibitors, primary screen, biochemical, luminescence, ADP-Glo, MBP substrate (AID 2322)). Details: at 12.5 µM, active compounds read high.
Sequence of Serine/threonine-protein kinase 33 (Homo sapiens) (Q9BYT3 whole entry, looked up): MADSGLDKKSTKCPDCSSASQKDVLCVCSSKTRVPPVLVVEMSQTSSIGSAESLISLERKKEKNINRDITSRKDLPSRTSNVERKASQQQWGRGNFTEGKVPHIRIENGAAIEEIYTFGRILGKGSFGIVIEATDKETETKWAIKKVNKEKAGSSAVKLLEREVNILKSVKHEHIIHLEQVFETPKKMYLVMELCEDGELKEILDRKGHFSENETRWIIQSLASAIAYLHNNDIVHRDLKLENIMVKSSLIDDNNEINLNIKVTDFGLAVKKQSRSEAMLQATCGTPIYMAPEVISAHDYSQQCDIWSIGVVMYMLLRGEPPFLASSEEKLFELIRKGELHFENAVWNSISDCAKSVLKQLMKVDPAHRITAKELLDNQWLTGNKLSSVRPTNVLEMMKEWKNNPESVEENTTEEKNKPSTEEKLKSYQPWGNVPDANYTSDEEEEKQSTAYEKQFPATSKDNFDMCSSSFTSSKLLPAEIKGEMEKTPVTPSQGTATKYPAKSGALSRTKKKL

Compound | inhibition
COc1cccc(-c2cnc3c(c2)C(=O)N([C@H](C)CO)C[C@H](C)[C@H](CN(C)Cc2ccncc2)O3)c1 | -1.09%
Cc1ccc(N(CC(=O)Nc2ccccc2Sc2ccccc2)S(C)(=O)=O)c(C)c1 | -1.72%
O=C(NCc1ccco1)c1ccc2c(c1)C(=O)N(Cc1cccnc1)C2=O | -0.956%
COc1ccc(CCNC(=S)Nc2c(C)n(C)n(-c3ccccc3)c2=O)cc1OC | 0.317%
O=C(CSc1nnc(-c2ccccn2)n1-c1ccccc1)Nc1ccc2cn[nH]c2c1 | 0.339%
CCOC(=O)c1c(NC(=O)Cn2nc([N+](=O)[O-])c(Br)c2C)sc2c1CCCC2 | 2.08%
O=C(Oc1ccccc1)c1cccc(COC(=O)c2cc3ccccc3oc2=O)c1 | -1.52%
O=C(CSc1nnc(-c2ccncc2)n1-c1ccccc1)Nc1ccc(OC(F)(F)F)cc1 | 1.66%
COc1ccc(Cl)cc1N(CC(=O)Nc1ccc(Br)c(Cl)c1)S(C)(=O)=O | 1.17%
O=C(NCCCn1ccnc1)c1cc2c(s1)CCCC2 | -4.73%
COC(=O)c1c(NC(=S)Nc2ccc(OC)cc2[N+](=O)[O-])sc2c1CCC(C)C2 (configuration not stated) | -1.18%
Cc1ccc(NC(=O)COc2ccccc2C)c([N+](=O)[O-])c1 | 0.544%
COc1ccc(N(C(C)C(=O)Nc2cccc(Br)c2)S(C)(=O)=O)cc1 (configuration not stated) | -0.0651%
CCOC(=O)c1sc(NC(=O)c2cc(C)on2)c(C(=O)OCC)c1C | -1.02%
CCc1cc(C(=O)OC)c(NC(=O)CC2Sc3ccc(C(F)(F)F)cc3NC2=O)s1 (configuration not stated) | 26.1% (active)
O=C(CCn1nc(-c2ccc(Cl)cc2)c2ccccc2c1=O)Nc1cccc(C(F)(F)F)c1 | 0.989%
C=CCN1C(=O)[C@]2(O[C@H](CCn3cc(CCO)nn3)[C@@H]([Si](C)(C)c3ccc(OC)cc3)[C@@H]2C)c2cc(N3CCOC3=O)ccc21 | -0.0517%
N#Cc1c(NC(=O)C2CC(Cl)=CCC2C(=O)O)sc2c1CCC2 (configuration not stated) | -3.84%
CCCn1c2ccccc2c2nnc(SCC(=O)Nc3cccc4ccccc34)nc21 | 0.6%
Cc1ccc(-c2ccc(CCC(=O)O)n2-c2ccc(C(N)=O)cc2)cc1 | -3.89%
C[C@H](CO)N1C[C@H](C)[C@H](CN(C)S(C)(=O)=O)Oc2ncc(C#CCN(C)C)cc2C1=O | 3.31%
O=C(CC(NC1CCCC1)C(=O)O)Nc1cccc(Cl)c1 (configuration not stated) | -4.61%
CC(=O)c1cccc(N(CC(=O)Nc2ccccc2C(F)(F)F)S(C)(=O)=O)c1 | 0.774%
C[C@H]1CN([C@@H](C)CO)C(=O)c2cc(NC(=O)CCN3CCOCC3)ccc2O[C@@H]1CN(C)C(=O)Nc1ccc(C(F)(F)F)cc1 | -0.787%
CCOc1c(S(=O)(=O)NCc2cccnc2)ccc(Cl)c1Cl | 3.15%
CCn1c(SCC(=O)c2ccc(OC)cc2)nnc1-c1ccccc1F | -0.529%

Compound | inhibition
COc1ccc(-c2cc(C(F)(F)F)n3nc(C(=O)NCCCN4CCOCC4)cc3n2)cc1OC | -3.3%
O=C(CSc1nnc(-c2ccccc2Cl)n1-c1ccccc1)Nc1ccc([N+](=O)[O-])cc1 | 1.7%
Cc1noc(C)c1S(=O)(=O)Nc1ccc2c(c1)CC(=O)N([C@H](C)CO)C[C@@H](C)[C@@H](CN(C)Cc1ccc(C(=O)O)cc1)O2 | 0.587%
COc1ccc(NC(=O)CN2CCN(S(=O)(=O)c3ccc4ccccc4c3)CC2)cc1 | -0.51%
COC(=O)c1cc(NC(=O)Cc2ccccc2[N+](=O)[O-])ccc1Cl | 1.83%
COC(=O)c1ccccc1NC(=O)CSc1n[nH]c(-c2ccncc2)n1 | 2.87%
C[C@@H]1CN([C@H](C)CO)C(=O)Cc2cc(NS(C)(=O)=O)ccc2O[C@@H]1CN(C)C(=O)Nc1ccc2c(c1)OCO2 | 1.61%
CCOc1ccc(NC(=O)CSc2nccc(C)n2)cc1 | -0.939%
COc1ccc(NC(=O)CSc2nnc(-c3ccc(Br)cc3)n2C)cc1 | -2.11%
CCn1c(SCC(=O)c2ccc(OC)cc2)nnc1-c1ccc(Cl)cc1Cl | -3.02%
O=C(CCn1cnc2ccccc2c1=O)Nc1cccc(C(F)(F)F)c1 | -2.03%
Cc1ccc2oc3c(c(=O)c2c1)C(c1ccc([N+](=O)[O-])cc1)N(CCCN1CCOCC1)C3=O (configuration not stated) | -0.738%
COc1ccc(OC)c(NC(=O)Cn2cc(C(=O)C3CC3)c3ccccc32)c1 | -2.72%
COC(=O)c1cc(OC)c(OC)cc1NC(=O)COc1ccc(Cl)cc1 | -1.45%
CN(CC(=O)Nc1ccc(F)cc1)S(=O)(=O)c1ccccc1 | -1.62%
O=C(CCn1nc(-c2ccc(Cl)cc2)c2ccccc2c1=O)Nc1ccc(Br)cc1 | -3.22%
C[C@H](CO)N1C[C@H](C)[C@@H](CN(C)C(=O)C2CCCCC2)OCc2cnnn2CCCC1=O | 0.882%
C[C@H](CO)N1C[C@H](C)[C@H](CN(C)S(=O)(=O)c2cccc(F)c2)OCc2cnnn2CCCC1=O | 1.75%
O=S(=O)(c1ccc(F)cc1)c1nc(-c2ccccc2Cl)oc1NCc1ccco1 | 4.44%
CCOC(=O)C(C)Sc1ncnc2c1sc1nc(N3CCOCC3)c3c(c12)CC(C)(C)OC3 (configuration not stated) | -0.767%
Cn1c(=O)c2c(nc(SCC(=O)NC(C)(C)C)n2Cc2ccccc2F)n(C)c1=O | -1.84%
O=C(CSc1nnc2c(n1)[nH]c1ccccc12)Nc1cccc(C(F)(F)F)c1 | 0.0503%
COc1ccc([Si](C)(C)[C@@H]2[C@@H](CCO)O[C@]3(C(=O)N(Cc4cccc(N5CCCCC5=O)c4)c4ccccc43)[C@H]2C)cc1 | 2.11%
COc1cccc(NC(=O)CCC(=O)O)c1 | -2.64%
Cc1cccc(C)c1NC(=O)CSc1nc(O)cc(=O)[nH]1 | -1.7%
Cc1cc(C)cc(NC(=O)CSc2nnc(-c3ccncc3)n2-c2ccccc2)c1 | -3.15%

Compound | inhibition
Cc1noc(C)c1S(=O)(=O)Nc1ccc2c(c1)CC(=O)N([C@@H](C)CO)C[C@H](C)[C@@H](CN(C)S(=O)(=O)c1cn(C)cn1)O2 | 1.65%
COc1ccccc1CC(=O)Nc1ccc(-c2nnc(-c3ccc(C)cc3)o2)cc1 | 6.73%
C[C@H]1CN([C@@H](C)CO)C(=O)c2cc(NC(=O)Cn3cnnn3)ccc2O[C@H]1CN(C)S(C)(=O)=O | -0.963%
Cc1ccc(NC(=O)CSc2nc3ccccc3s2)cc1[N+](=O)[O-] | 1.36%
COC(=O)Nc1ccc(S(=O)(=O)N2CCCC(C(=O)Nc3ccc(N(C)C)cc3)C2)cc1 (configuration not stated) | -2.4%
Cc1nnc2sc(-c3cccc(NC(=O)C(C)Oc4ccc(Cl)cc4Cl)c3)nn12 (configuration not stated) | 1.75%
Cc1cc(OCc2nc3ccccc3s2)ccc1NC(=O)c1cccc(F)c1 | 0.681%
Cc1ccc(OCC(=O)Nc2cccc(NC(=O)c3ccco3)c2)cc1C | 3.45%
CC(=O)OC[C@H]1O[C@@H](Oc2c(-c3ccc(O)c(O)c3)oc3cc(O)cc(O)c3c2=O)[C@H](O)[C@@H](O)[C@@H]1O | 6.14%
CN1CCN(S(=O)(=O)c2ccc(NC(=O)C3CC=CCC3C(=O)O)cc2)CC1 (configuration not stated) | -6.02%
Cc1ccc(-n2c(SCC(=O)Nc3ccc(F)c(F)c3)nnc2-c2cnccn2)cc1 | -2.72%
CC(C)=CCCC(C)(O)C(O)Cc1cc(C(=O)O)cc(CC=C(C)C)c1O (configuration not stated) | -4.79%
O=C1O[C@@H](c2ccccc2)[C@@H](c2ccccc2)N2[C@@H](c3ccccc3OCCO)[C@]3(C(=O)Nc4ccc(C#CC5(O)CCCCCC5)cc43)[C@@H](C(=O)N3CCN(c4ncccn4)CC3)[C@H]12 | 10.1%
Cc1ccc2nc(-c3ccncc3)cc(C(=O)NCc3ccccn3)c2c1 | -5.08%
Nc1cc(N)nc(SCC(=O)c2ccc(Br)cc2)n1 | 1.93%
CCCC(O)C#Cc1cnc2c(c1)C(=O)N([C@H](C)CO)C[C@H](C)[C@H](CN(C)S(=O)(=O)c1ccc(C#N)cc1)O2 (some centres not stated) | 2.14%
COc1cc(-c2nc3ccccc3s2)ccc1OCC(=O)Nc1ccc(C)cc1 | 1.24%
O=C(Cn1ccc([N+](=O)[O-])n1)NCc1cccs1 | 4.56%
C[C@@H]1CN([C@H](C)CO)C(=O)c2cc(NC(=O)Nc3ccc4c(c3)OCO4)ccc2O[C@H]1CN(C)Cc1ccc(-c2ccccc2)cc1 | 0.655%
CC(C)[C@H](CO)Nc1nc(Nc2cc(N)cc(Cl)c2)c2ncn(C(C)C)c2n1 | 89.6% (active)
CS(=O)(=O)N(CC(=O)Nc1ccc2ccccc2c1)c1cc(Cl)c(Cl)cc1Cl | 0.303%
COc1ccc(C(C)=O)cc1CSc1nnc(-c2ccc(Br)cc2)n1-c1ccccc1 | -0.65%
CCC(O)c1ccc2c(=O)c(-c3ccccc3F)coc2c1 (configuration not stated) | 1.14%
Cc1ccc(-c2nnc(SCC(=O)Nc3ccccc3OC(F)F)o2)cc1 | 2.8%
CCOC(=O)c1c(NC(=O)C2(C)Cc3ccccc3C(=O)O2)sc2c1CCCC2 (configuration not stated) | 0.582%
